# From PubChem BioAssay (NCI)
# Values joined by “and” are separate entries in the source; they are usually repeats but may differ in a detail not shown here. Equal values may be shown once. About 83,000 compounds went through this panel and 20% of them were active in at least one assay; those are over-represented in the sample as a whole.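 Each cell line was grown in a 96-well plate and treated with one concentration of compound for 48 hours. Values below 10 were considered active.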 Active and inactive are the calls of the source.
# Test system: HT29 colon
# Test: NCI-60 one-dose screen, 48 h (100 = growth as untreated, 0 = no growth, -100 = all killed)
# Conditions: 0.01 µM
# Method: Growth inhibition of the HT29 human tumor cell line is measured as a screen for anti-cancer activity. Cells are grown in 96 well plates and exposed to the test compound for 48 hours. Compounds are tested at a single concentration, which is 10^-5 M for most compounds. The reported endpoint is percent growth (GI% or GIPRCNT), where numbers from 0 - 100% represent growth inhibition, and numbers from -100% - 0 represent cell death. For example, a value of 40 represents 60% growth inhibition. A value of 0 means no net growth occurred over the course of the experiment. A value of -40 indicates 40% of cells at the beginning of the experiment died by the end of the experiment. A value of -100 means all cells are dead at the end of the experiment.
# NCI-60 Human Tumor Cell Lines Screen was performed using the standard one-dose NCI protocol, which is described in more detail at https://dtp.cancer.gov/discovery_development/nci-60/default.htm.
# Compounds with GIPRCNT values below 10 were considered active. Activity score was based on GIPRCNT using the following formula: […]
# Score is 0 for GIPRCNT values of 100 or above, 50 for GIPRCNT values of 0, and 100 for GIPRCNT values of -100.
row,Compound,growth
1,CC(=O)O[C@H]1C(=O)[C@@]2(C)[C@H]([C@H](OC(=O)c3ccccc3)[C@]3(O)C[C@H](OC(=O)[C@H](O)[C@@H](NC(=O)c4ccccc4)c4ccccc4)C(C)=C1C3(C)C)[C@]1(OC(C)=O)CO[C@@H]1C[C@@H]2O,3.27% (active)

# Same assay, conditions: 2.5 µM
row,Compound,growth
1,CC(=O)O[C@H]1C(=O)[C@@]2(C)[C@H]([C@H](OC(=O)c3ccccc3)[C@]3(O)C[C@H](OC(=O)[C@H](O)[C@@H](NC(=O)c4ccccc4)c4ccccc4)C(C)=C1C3(C)C)[C@]1(OC(C)=O)CO[C@@H]1C[C@@H]2O,-29.4% (active)

# Same assay, conditions: 5 µM
row,Compound,growth
1,CC(=O)O[C@H]1C(=O)[C@@]2(C)[C@H]([C@H](OC(=O)c3ccccc3)[C@]3(O)C[C@H](OC(=O)[C@H](O)[C@@H](NC(=O)c4ccccc4)c4ccccc4)C(C)=C1C3(C)C)[C@]1(OC(C)=O)CO[C@@H]1C[C@@H]2O,-21.4% (active)

# Same assay, conditions: 10 µM
row,Compound,growth
1,O=C1C=CC(=O)N1c1ccc(N2C(=O)C=CC2=O)cc1,105% (inactive)
2,CCC(=O)Oc1ccc(/C=N/NC(N)=S)nc1,60.8% (inactive)
3,CN(C)c1ccc(/C=C/c2ccnc3ccccc23)cc1N,58.5% (inactive)
4,CC[C@@]1(OC(=O)CN(C)C)C(=O)OCc2c1cc1n(c2=O)Cc2cc3c(N)cccc3nc2-1,4.94% (active)
5,CN(CC(=O)O)c1ccc(/C=C/c2ccnc3ccccc23)cc1,88.6% (inactive)
6,Cc1cc(O)c2c(c1O)C(=O)C13C(=C2O)C(=O)C2C(O)C1C1C(O)C3C(=O)C3=C(O)c4c(O)cc(C)c(O)c4C(=O)C321 (stereo not given),3.7% (active)
7,O=S(=O)(c1cc(Cl)ccc1O)c1cc(Cl)ccc1O,105% (inactive)
8,Cc1c(-c2ccccc2)[nH]c2ccccc12,103% (inactive)
9,C=C1N(C)c2ccc(Cl)cc2C1(C)C,35.7% (inactive)
10,Cn1c2nc3ccccc3c-2nc2ccccc21,99.7% (inactive) and 103% (inactive)
11,CC(=O)O[C@H]1C(=O)[C@@]2(C)[C@H]([C@H](OC(=O)c3ccccc3)[C@]3(O)C[C@H](OC(=O)[C@H](O)[C@@H](NC(=O)c4ccccc4)c4ccccc4)C(C)=C1C3(C)C)[C@]1(OC(C)=O)CO[C@@H]1C[C@@H]2O,-21.5% (active) and -18.2% (active)
12,O=C(NC(=S)Nc1ccccn1)c1ccccc1,87.5% (inactive)
13,O=[N+]([O-])c1cc(S(=O)(=O)Nc2ccccc2)ccc1Cl,101% (inactive)
14,COc1cccc(C(c2cc3c(cc2O)OCO3)N2CCOCC2)c1OC (stereo not given),106% (inactive)
15,Cc1cc(N=C2C=CC(=[N+](C)C)C=C2)c(N)cc1N,93.8% (inactive)
16,NCc1c(O)ccc2ccccc12,103% (inactive)
17,ClCCn1c(CCl)nc2ccc(Cl)cc21,-59.8% (active)
18,O=C(O)c1ccccc1.[Ag],97.9% (inactive)

row,Compound,growth
1,CCOC(=O)[C@]1(Br)CC[C@@]1(Br)C(=O)OCC,83.1% (inactive)
2,S=P(N1CC1)(N1CC1)N1CC1,99.6% (inactive) and 83.1% (inactive)
3,S=C1SCN(CCc2ccccc2)CN1CCc1ccccc1,95.8% (inactive)
4,CN(C)CCNc1cccc2sc3ccc(O)cc3c(=O)c12,6.36% (active)
5,CCC(C)(c1ccc(O)c(C)c1)c1ccc(O)c(C)c1,104% (inactive)
6,O=C(CNS(=O)(=O)Cc1ccccc1)NNc1ccccc1,81.5% (inactive)
7,N#CC(=C1C=CC(=NO)C=C1)c1ccccc1,1.57% (active)
8,COc1ccc(N)c2c1C(=O)c1ccccc1C2=O,93.6% (inactive)
9,COc1ccc2c(c1)[nH]c1c(/C=C/c3ccccc3)nccc12,21.6% (inactive)
10,O=Nc1ccc(Nc2ccccc2)cc1,95.1% (inactive)
11,N#C/C(=C/N1C(=O)/C(=C/c2ccc([N+](=O)[O-])cc2)SC1=S)c1nc2ccccc2s1,98.6% (inactive)
12,O=C1C(Cl)=C(Cl)C(Cl)(Cl)C(Cl)C1(Cl)Cl (stereo not given),99.5% (inactive)
13,CC1CCC2(C(=O)O)CCC3(C)C(=CCC4C5(C)CC(O)C(O)C(C)(CO)C5C(O)CC43C)C2C1C (stereo not given),110% (inactive)
14,COc1cc(N)ccc1Nc1c2ccccc2nc2ccccc12,-62.4% (active)
15,O=C1c2cccc3cc([N+](=O)[O-])cc(c23)C(=O)N1CCN1CCCC1,2.59% (active)
16,Cc1cc(Cl)ccc1NC(=O)/C(Cl)=C1/Sc2ccccc2NC1=O,107% (inactive)
17,O=c1[nH]cc(/C=N\Nc2ccccc2)c(=O)[nH]1,58.8% (inactive)
18,Cn1ncc2cc3c(Nc4ccc(Cl)cc4)cccc3nc21,78.7% (inactive)

# Same assay, conditions: 100 µM
row,Compound,growth
1,S=P(N1CC1)(N1CC1)N1CC1,54.6% (inactive)
